Screening data as filed in PubChem.
The list is not random: actives were taken first. Their share in the collection is about 3.7%.
PLK1 PBD inh = blocks phosphopeptide binding to human PLK1 polo-box domain. P53350. Plk1 PBD binding of FITC phosphopeptide, fluorescence polarization. Potency, µM, inactives show max response, negative = inhibition, most hits filed as inhibitors. 2.8% of 360,000 active. AID 720504; also: potency is read from the fitted curve at half-maximal effect; series mostly up to about 57 µM; % is scaled to controls: 0 for no effect and ±100 for the full control effect; nearly all actives have a fitted effect of over 65% in size
VDR inhibitor = blocks the human vitamin D receptor; P11473; VDR-SRC2-3 peptide fluorescence polarization, 2 h; Potency, µM, for the others: max response, negative = inhibition, most hits filed as inhibitors; 0.93% of 400,000 active; AID 504847; also: potency is read from the fitted curve at half-maximal effect; % is scaled to controls: 0 for no effect and ±100 for the full control effect
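Fluorescence polarization assay measuring small-molecule disruption of VDR binding to the coregulator peptide SRC2-3. Compounds were pin-transferred (23 nl) into the reagent mix and incubated 2 h at room temperature before reading.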
WRN helicase inh = WRN helicase (human) inhibition | WRN helicase unwinding, fluorescent forked duplex, kinetic | Potency, µM (highest dose often 114 µM), without a hit: at the top dose activity change, negative = inhibition, actives largely listed as inhibitors | 0.46% of 360,000 active | Q14191 | AID 651768; also: potency is read from the fitted curve at half-maximal effect; % is scaled to controls: 0 for no effect and ±100 for the full control effect; nearly all actives have a fitted effect of over 55% in size
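Kinetic red-fluorescence monitoring (525/598 nm) tracks WRN helicase activity after 100 nM fluorophore-quencher forked duplex and 2 mM ATP are added to 20 nM enzyme pretreated 15 min at room temperature with compound.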
TCR act = T cell receptor activation; primary human leukocytes, anti-CD3, IL-2 HTRF, 48 h; Potency, µM (top dose mostly 9.22 µM), inactives show at the top dose activation of IL-2 secretion, hits mostly activators; 330,000 tested, under 10 active; also: % of control where 0% means no effect
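Primary human leukocytes were stimulated with a-CD3 beads plus compounds for 48 hr without co-stimulation; secreted IL-2 was quantified by HTRF using a-IL-2-K (europium cryptate) and a-IL-2-d2, excited at 320nm with acceptor emission read at 665nm.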
PI5P4Ka inh = blocks human PI5P4K alpha kinase activity; P48426; PI5P4Kalpha enzyme, ADP-Glo luminescence, 60 min; active compounds read low; max response, %; 1.2% of 330,000 active; AID 652105; active = max response of -50% or lower; inconclusive = between -30% and -50%; inactive = -30% or higher; also: value at the top dose of about 77 µM; % is scaled to controls: 0 for no effect and ±100 for the full control effect
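Compounds were pin-transferred onto PI5P4Kalpha and substrate in HEPES pH 7.4 buffer with EGTA, CHAPS and 5% DMSO. ATP (5 microM final) started the reaction, which ran 60 minutes at room temperature before ADP-Glo detection.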
FEN1 inh = blocks human flap endonuclease 1; Potency, µM (top dose mostly 114 µM), for inactives: at the top dose activity change, negative = inhibition, usual class: inhibitors; AID 588795; P39748; 0.35% of 390,000 active; Recombinant FEN1 flap cleavage, fluorescence, 15 min; also: potency is read from the fitted curve at half-maximal effect; % is scaled to controls: 0 for no effect and ±100 for the full control effect; nearly all actives have a fitted effect of over 65% in size
Target sequence (P39748 whole entry, looked up): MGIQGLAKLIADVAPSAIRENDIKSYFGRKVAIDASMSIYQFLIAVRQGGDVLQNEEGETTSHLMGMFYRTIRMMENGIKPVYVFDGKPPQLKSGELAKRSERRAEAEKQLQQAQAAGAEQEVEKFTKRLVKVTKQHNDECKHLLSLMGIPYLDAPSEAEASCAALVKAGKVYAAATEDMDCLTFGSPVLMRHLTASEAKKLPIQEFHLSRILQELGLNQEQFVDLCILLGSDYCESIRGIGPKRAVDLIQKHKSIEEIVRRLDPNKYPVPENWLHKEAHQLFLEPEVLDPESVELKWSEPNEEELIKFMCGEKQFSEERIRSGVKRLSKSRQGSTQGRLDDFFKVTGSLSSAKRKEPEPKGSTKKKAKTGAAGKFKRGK
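Reaction started by adding substrate (50 nM final) to 10 nM enzyme after 15 min room-temperature compound preincubation. Reads at 0 and 15 min, with data normalized and fitted to a four-parameter Hill equation.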
Numbers without * were called inactive; u = inconclusive; x = not tested or not shown; [ ] = another dose, or the depositor's remark. Unless noted, calls follow the shape of the dose curve; as a rule, active = well fitted curve in the direction sought with a large enough effect; inconclusive = small, poorly fitted or top-dose-only effect, or another doubt; inactive = no such curve, though single readings can be large; an effect the other way counts as inactive or inconclusive.

SMILES | PLK1 PBD inh | VDR inhibitor | WRN helicase inh | TCR act | PI5P4Ka inh | FEN1 inh
Cc1csc(C(C)NC(=O)c2ccc(OC3CCN(CCc4ccccc4)CC3)cc2)n1 (configuration not stated) | 30µM* | -19% | -10% | 0% | 2 | 4%
CC(C)NC(=O)COC(=O)CNC(=O)c1cc(Cl)cc([N+](=O)[O-])c1 | 30µM* | -22% | 1% | -9%[46.1 µM] | -16 | 18%
CC(C)N1C(=O)S/C(=C\c2ccc(-c3ccc(Cl)c(C(=O)O)c3)o2)C1=O | u | u | u | x | -30 | u
O=c1[nH]c(/C=C/c2ccc([N+](=O)[O-])cc2)c([N+](=O)[O-])c(=O)[nH]1 | -5% | u | -25% | 2% | -66* | -18%
CCOC(=O)[C@]12Cc3c(cc(OC)c(OC)c3OC)[C@H]1N(Cc1ccccc1)C(=O)c1cc(OC)ccc12 | 7.5µM* | x | -12% | x | 5 | x
COc1ccc(NC(=O)Nc2nnc(N3CCCC3)s2)cc1 | x | 16% | x | x | x | 18%
COC(=S)N/C(=N\S(=O)(=O)c1ccc(Cl)cc1)c1ccccc1 | 24µM* | 89µM* | 1% | -8% | -2 | -1%
COc1ccc(C(=O)c2ccccc2)cc1 | -11% | 11% | -4% | -1% | 1 | -13%
O=C(CNC(=O)c1cccs1)N/N=C/c1c[nH]c2ccccc12 | 19µM* | -2% | 3% | 4% | -14 | 1%
Cc1ccc(CN2C(=O)CCC2C(=O)NCCc2ccccc2)cc1 (configuration not stated) | 8% | 27% | 9% | -4% | -5 | -1%
Nc1sc2c(c1C(=O)c1ccc(Cl)cc1)CCCC2 | x | 45µM* | x | x | x | x
CC(/C=C1\SC(=Nc2cccnc2)NC1=O)=C\c1ccccc1 | 27µM* | -22% | u | -1% | u | 7%
c1ccc(SSc2ccccn2)nc1 | 0.67µM* | 3.2µM* | 22µM* | 7% | -23 | u
CC1=C(C(=O)Nc2ccc(C)cc2Cl)C2(CCCCC2)OC1=O | x | -17% | x | x | x | 7%
N#CC(C#N)=C1C=C2C=C(N3CCCCC3)CCC2CC1 (configuration not stated) | -5% | u | u | -2%[46.1 µM] | 1 | u
Cc1ccc(/C=C2/C(=O)c3ccc(C(=O)O)cc3C2=O)o1 | 24µM* | 1% | 13µM* | -7% | -62* | 25µM*
CCc1cc2c(SCC(=O)N3CC(=O)Nc4ccccc43)ncnc2s1 | 27µM* | u | 1% | -2%[46.1 µM] | -28 | -15%
Cc1ccccc1CN1CCc2c(OCC(=O)N3CCCCC3)cccc2C1=O | 30µM* | -30% | -4% | 13% | -11 | 1%
Nc1ccc(/C=C/c2ccnc3ccccc23)cc1 | x | x | x | x | x | -7%
N#CCCn1c(=O)c(-c2ccccc2)nc2cnc(OCc3ccccc3)nc21 | x | -12% | x | x | x | x
CN(C)CC1CCC/C(=C\c2ccc(OC(=O)/C=C/c3ccc(Cl)c(Cl)c3)cc2)C1=O (configuration not stated) | -19% | u | -26% | -19% | -2 | 0%
O=[N+]([O-])c1ccc(NC(=S)NCCc2ccccc2)cc1 | u | -14% | -21%[57.1 µM] | 2%[46.1 µM] | 1 | -1%
CCN1CCN(CC(=O)N2N=C(c3ccc(OC)cc3)CC2c2ccc(OC)cc2)C(=O)C1=O (configuration not stated) | 27µM* | 4% | -1% | 1% | -8 | 0%
O=C(C1COc2ccccc2O1)N1CCN(S(=O)(=O)c2cc(F)ccc2F)CC1 (configuration not stated) | -14% | -1% | 2% | -13% | -2 | -11%
CN(C)C(=O)COC(=O)c1ccc(S(=O)(=O)NCc2ccco2)cc1 | 27µM* | -12% | -4%[11.6 µM] | 2% | -17 | 16%
SMILES | PLK1 PBD inh | VDR inhibitor | WRN helicase inh | TCR act | PI5P4Ka inh | FEN1 inh
C[C@@H]1OC(O[C@H]2[C@H](Oc3cc(O)c4c(=O)c(O)c(-c5ccc(O)cc5)oc4c3)O[C@H](CO)[C@@H](O)[C@@H]2O)[C@H](O)[C@H](O)[C@H]1O (some centres not stated) | x | 6% | x | x | x | x
C=CCNc1nc(NCc2ccc(NC(C)=O)cc2)c2sc(-c3ccccc3)cc2n1 | -3% | x | 3% | x | u | x
CC(=O)NC1C(=O)N(CCN2CCOCC2)c2ccc(C)cc21 (configuration not stated) | -15% | u | -18% | 1% | 3 | u
COC(=O)c1sc2ccccc2c1C(=O)OC | -6% | -13% | 7% | x | x | 8%
CC(C)OC(=O)CSc1nnc(-c2ccc(C(C)(C)C)cc2)n1N | 21µM* | u | 0% | -19% | -29 | 10%
CN(C)CCNC(=O)c1cccc2nc3c(ccc4ccccc43)nc12 | -12% | -8% | u | 1% | 21 | 13µM*
CC[C@H](C)[C@H](NC(=O)[C@H](CCC(=O)O)NC(=O)[C@H](CO)NC(=O)[C@@H](NC(=O)[C@H](C)N)C(C)C)C(=O)N[C@@H](CCC(N)=O)C(=O)N[C@@H](CC(C)C)C(=O)N[C@@H](CCSC)C(=O)N[C@@H](Cc1cnc[nH]1)C(=O)N[C@@H](CC(N)=O)C(=O)N[C@@H](CC(C)C)C(=O)NCC(=O)N[C@@H](CCCCN)C(=O)N[C@@H](Cc1cnc[nH]1)C(=O)N[C@@H](CC(C)C)C(=O)N[C@@H](C)C(=O)N[C@@H](CO)C(=O)N[C@H](C(=O)N[C@@H](CCC(=O)O)C(=O)N[C@@H](CCCNC(=N)N)C(=O)N[C@@H](CCSC)C(=O)N[C@@H](CCC(N)=O)C(=O)N[C@@H](Cc1c[nH]c2ccccc12)C(=O)N[C@@H](CC(C)C)C(=O)N[C@@H](CCCNC(=N)N)C(=O)N[C@@H](CCCCN)C(=O)N[C@@H](CCCCN)C(=O)N[C@@H](CC(C)C)C(=O)N[C@@H](CCC(N)=O)C(=O)N[C@@H](CC(=O)O)C(=O)N[C@H](C(=O)N[C@@H](Cc1cnc[nH]1)C(=O)N[C@@H](CC(N)=O)C(=O)N[C@@H](Cc1ccccc1)C(=O)O)C(C)C)C(C)C | x | -12% | x | x | x | x
COc1ccc(CCNC(=O)COc2ccc([N+](=O)[O-])cc2)cc1 | 19µM* | 28µM* | 13%[57.1 µM] | 2% | -19 | -1%
CCOC(=O)c1c(C)nc(C)c(C(=O)OCC)c1-c1ccc(O)c(OC)c1 | 6.7µM* | u | -35% | 3% | -22 | 0%
Cc1ccccc1C(=O)Nc1sc(C)c(C)c1C(=O)c1ccccc1 | 21µM* | u | -2% | 4% | 1 | -13%
Cc1ccc(-n2cc(CN3CCNC(=O)CC3)c(-c3cccc(C)c3)n2)cc1 | 17µM* | u | -3% | -5% | -7 | 1%
Cc1cc(SCC(=O)NC2CCCCC2)nc2ccccc12 | 2% | 7% | 3% | -1% | -1 | 1%
O=C(C[n+]1ccccc1)c1ccc(NC(=O)c2ccccc2)cc1 | -14% | -2% | 4% | -5% | u | 9%
Cc1nn(CC(=O)Nc2cccc(C(F)(F)F)c2)c(=O)c2cccn12 | 27µM* | -30% | 0% | 3% | -11 | -5%
O=C(O)C1C2C=CC(CC2)C1C(=O)O (configuration not stated) | u | 26% | u | x | -22 | -4%
O=S(=O)(/N=C/c1c(O)ccc2ccccc12)c1ccccc1 | 15µM* | -4% | u | -7% | -1 | 0%
O=C(COC(=O)c1ccncc1)Nc1cccc(Cl)c1 | 21µM* | -19% | 4% | -9% | -28 | -5%
COc1cc2c(c(OC)c1OC)-c1c(cc3c(c1OC)OCO3)CC(C)C(C)(O)C2OC(=O)c1ccccc1 (configuration not stated) | x | 14% | x | x | x | x
CCOc1ccc(N2C(=O)N(Cc3ccc(C)cc3C)c3ccccc3S2(=O)=O)cc1 | x | 12% | x | x | x | 14%
CCN1C(c2ccccc2)=C(c2ccccc2)S/C1=C\C=C1/SC(=S)N(C)C1=O | -20% | -24% | u | 4% | x | 8%
CCCc1c(C)nc2ccccc2c1SCCC#N | 21µM* | -26% | 6% | -29%[46.1 µM] | -4 | -2%
O=C1C=CC(=O)c2c(O)c(CO)c(CO)c(O)c21 | 9.5µM* | u | 7.9µM* | 4% | -89* | 16µM*
COc1ccc(C(=O)C[n+]2cccc3cccc(O)c32)cc1 | x | x | x | x | x | 15%
S=C(SSC(=S)N1CCOCC1)N1CCOCC1 | 1.5µM* | x | 0%[57.1 µM] | x | -88* | x
